Measured values taken from PubChem BioAssay AID1159580 (chemical genetic matrix, 2015).
Values joined by “and” are separate entries in the source; they are usually repeats but may differ in a detail not shown here. Equal entries are not always repeated. About 2,000 (36%) of roughly 5,500 compounds were called active. Inconclusive results (about 18%) are left out. Cut-off read from the data, not from the text of the source: active = normalized growth mostly below about 0.91 (no sharp cut-off); inconclusive = no clear call, values can overlap the other calls; inactive = mostly above about 0.92. The list shows a part of the results.

Assay: chemical genetic growth profiling, strain panel (AID 1159580);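 note: tested at 20 µM; growth read once vehicle control cultures reached saturation at 30 °C; 1 = growth at the plate median or of vehicle wells; lower values mean less growth of the strain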
Conditions: S. cerevisiae deletion strains, growth OD

Measured: normalized growth

CC1=C(/C=C/C(C)=C/C=C/C(C)=C/CO)C(C)(C)CCC1
inactive: locus YAL013W, strain DEP1, stronger effect = lower value 1 | locus YAL021C, strain ccr4, stronger effect = lower value 1.05 | locus YAL026C, strain drs2, stronger effect = lower value 1.03 | locus YAL030W, strain snc1, stronger effect = lower value 0.995 | locus YBL061C, strain skt5, stronger effect = lower value 1.02 | locus YBR009C, strain hhf1, stronger effect = lower value 0.961 | locus YBR021W, strain FUR4, stronger effect = lower value 1.01 | locus YBR023C, strain chs3, stronger effect = lower value 1.01 | locus YBR171W, strain sec66, stronger effect = lower value 1.01 | locus YBR229C, strain ROT2, stronger effect = lower value 0.969 | locus YBR231C, strain swc5, stronger effect = lower value 0.983 | locus YBR279W, strain paf1, stronger effect = lower value 1 | locus YCL011C, strain gbp2, stronger effect = lower value 1.04 | locus YCL016C, strain dcc1, stronger effect = lower value 1.04 | locus YCL029C, strain bik1, stronger effect = lower value 1 | locus YCL061C, strain MRC1, stronger effect = lower value 1.01 | locus YCL069W, strain vba3, stronger effect = lower value 1.01 | locus YCR088W, strain abp1, stronger effect = lower value 1.03 | locus YDL005C, strain med2, stronger effect = lower value 1.02 | locus YDL035C, strain GPR1, stronger effect = lower value 0.982 | locus YDL040C, strain nat1, stronger effect = lower value 0.998 | locus YDL074C, strain BRE1, stronger effect = lower value 0.938 | locus YDL101C, strain DUN1, stronger effect = lower value 0.977 | locus YDL134C, strain PPH21, stronger effect = lower value 1.02 | locus YDL185W, strain tfp1, stronger effect = lower value 0.997 | locus YDL192W, strain arf1, stronger effect = lower value 1 | locus YDR001C, strain nth1, stronger effect = lower value 1.01 | locus YDR069C, strain doa4, stronger effect = lower value 1.04 | locus YDR101C, strain arx1, stronger effect = lower value 0.993 | locus YDR137W, strain rgp1, stronger effect = lower value 1.03 | locus YDR150W, strain NUM1, stronger effect = lower value 1 | locus YDR159W, strain sac3, stronger effect = lower value 0.968 | locus YDR162C, strain NBP2, stronger effect = lower value 0.993 | locus YDR195W, strain ref2 0.988 | locus YDR297W, strain sur2, stronger effect = lower value 1 | locus YDR318W, strain mcm21, stronger effect = lower value 1 | locus YDR334W, strain swr1, stronger effect = lower value 1.02 | locus YDR335W, strain msn5, stronger effect = lower value 1.02 | locus YDR388W, stronger effect = lower value 1 | locus YDR392W, strain spt3, stronger effect = lower value 0.965 | locus YDR502C, strain sam2, stronger effect = lower value 1 | locus YEL003W, strain gim4, stronger effect = lower value 1 | locus YEL037C, strain rad23, stronger effect = lower value 1 | locus YEL061C, strain CIN8 (second series), stronger effect = lower value 1.01 | locus YEL061C, strain CIN8, stronger effect = lower value 0.992 | locus YER015W, strain faa2, stronger effect = lower value 1.01 | locus YER016W, strain bim1, stronger effect = lower value 1.06 | locus YER110C, stronger effect = lower value 0.999 | locus YER111C, strain swi4, stronger effect = lower value 1 | locus YER155C, strain BEM2 (second series), stronger effect = lower value 1.07 | locus YER155C, strain BEM2, stronger effect = lower value 1.01 | locus YER167W, strain BCK2, stronger effect = lower value 1 | locus YFR010W, strain ubp6, stronger effect = lower value 0.988 | locus YGL078C, strain dbp3, stronger effect = lower value 1.01 | locus YGL086W, strain mad1, stronger effect = lower value 0.983 | locus YGL167C, strain pmr1, stronger effect = lower value 1.01 | locus YGL173C, strain kem1, stronger effect = lower value 0.971 | locus YGL227W, strain vid30, stronger effect = lower value 1 | locus YGL240W, strain doc1, stronger effect = lower value 1.01 | locus YGL248W, strain PDE1, stronger effect = lower value 0.965 | locus YGL253W, strain hxk2, stronger effect = lower value 0.993 | locus YGR078C, strain PAC10, stronger effect = lower value 0.967 | locus YGR135W, strain pre9, stronger effect = lower value 1 | locus YGR252W, strain gcn5, stronger effect = lower value 0.985 | locus YHR013C, strain ard1, stronger effect = lower value 1.04 | locus YHR027C, strain rpn1, stronger effect = lower value 1.01 | locus YHR030C, strain SLT2, stronger effect = lower value 1.01 and 0.999 | locus YHR079C, strain IRE1 (second series), stronger effect = lower value 1.01 | locus YHR079C, strain IRE1, stronger effect = lower value 1.04 | locus YHR094C, strain hxt1, stronger effect = lower value 1.01 | locus YHR129C, strain ARP1, stronger effect = lower value 1.01 | locus YHR142W, strain chs7, stronger effect = lower value 1 | locus YHR200W, strain rpn10, stronger effect = lower value 1 | locus YIL066C, strain RNR3, stronger effect = lower value 0.964 | locus YIL073C, strain SPO22, stronger effect = lower value 1.01 | locus YIL125W, strain kgd1, stronger effect = lower value 0.995 | locus YIR030C, strain dcg1, stronger effect = lower value 0.998 | locus YJL092W, strain hpr5, stronger effect = lower value 1 | locus YJL095W, strain BCK1 (second series), stronger effect = lower value 1 | locus YJL095W, strain BCK1, stronger effect = lower value 0.924 and 1.01 | locus YJL115W, strain asf1, stronger effect = lower value 1.01 | locus YJL129C, strain trk1, stronger effect = lower value 0.985 | locus YJL134W, strain LCB3, stronger effect = lower value 1.01 | locus YJL154C, strain vps35, stronger effect = lower value 1.02 | locus YJL164C, strain tpk1, stronger effect = lower value 0.993 | locus YJL166W, strain qcr8, stronger effect = lower value 0.967 | locus YJL168C, strain set2, stronger effect = lower value 0.997 | locus YJL187C, strain SWE1 (second series), stronger effect = lower value 0.96
